Among all 200,000 compounds or so, about 3,000 (1.5%) were called active.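 The calls were made as follows: active = inhibition above about 50% when tested at 10 µM (limit read from the data); inactive = the rest.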 The list comes from a sample in which actives are over-represented; it also holds similar structures and randomly drawn compounds.
biological target: Luciferin 4-monooxygenase (Photinus pyralis) (UniProt P08659); assay: firefly luciferase enzyme inhibitors, primary screen, artefact control for luciferase-based inhibitor screens, biochemical, luminescence, ATPLite (AID 1006); conditions: 10 min, at 10 µM, hits give high values
Sequence (P08659 whole entry, looked up): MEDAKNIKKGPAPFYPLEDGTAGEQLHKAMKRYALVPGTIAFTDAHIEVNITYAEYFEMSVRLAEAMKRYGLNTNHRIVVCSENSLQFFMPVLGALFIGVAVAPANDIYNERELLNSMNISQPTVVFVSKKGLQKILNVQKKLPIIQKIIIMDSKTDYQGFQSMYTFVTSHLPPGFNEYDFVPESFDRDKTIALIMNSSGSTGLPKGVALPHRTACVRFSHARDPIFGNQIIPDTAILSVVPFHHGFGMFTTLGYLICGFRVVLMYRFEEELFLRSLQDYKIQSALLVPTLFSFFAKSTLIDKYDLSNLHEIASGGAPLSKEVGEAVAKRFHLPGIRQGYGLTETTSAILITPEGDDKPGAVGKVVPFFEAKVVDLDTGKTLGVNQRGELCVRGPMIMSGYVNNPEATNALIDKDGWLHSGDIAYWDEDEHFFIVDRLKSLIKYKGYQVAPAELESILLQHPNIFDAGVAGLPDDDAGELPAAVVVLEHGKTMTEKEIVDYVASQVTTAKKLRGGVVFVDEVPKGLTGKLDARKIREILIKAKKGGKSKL

inhibition, active:
OCCCN1c2ccccc2Nc2nnc(-c3ccccc3)cc21 57.2%
c1c2c(cc3sc(N4CCCCC4)nc13)OCCO2 92.9%
O=c1oc2ccccc2cc1-c1cn(-c2ccccc2)c(=S)[nH]1 90.1%
COCc1nnc(NC(=O)c2ccc3c(c2)OCO3)s1 58.9%
CC(C)c1ccc(-c2nn[nH]n2)cc1 56.6%
O=c1oc(-c2ccco2)nc2sc3c(c12)CCCCC3 82.9%
C(=N\Nc1ccc2ccccc2n1)/c1ccc2c(c1)OCO2 87.4%
Cc1cc(/C=N/NC(=O)c2cccnc2)c(C)n1CC(C)C 63.5%
Cc1cc(C(=O)N/N=C/c2ccc(N3CCOCC3)cc2)c(C)o1 50.7%
Cn1c(=NC(=O)c2ccco2)sc2cccc(F)c21 59.7%
C/C(=N\Nc1ncc(Cl)cc1Cl)c1cccs1 57.2%
COc1cccc(/C=C/C(=O)Nc2ccc3c(c2)OCCO3)c1 86.5%
CCc1ccc2nc3sc(C(=O)Nc4nnc(CC)s4)c(N)c3cc2c1 51.9%

inhibition, inactive:
Cc1ccc2nc(-c3ccncc3)cc(C(=O)Nc3ccc(OC(F)F)cc3)c2c1 -8%
COc1ccc(/C=C/C(=O)N2CCCC2)cc1OC 5.6%
Cc1ccc(Cn2ccc(NC(=O)c3cc(C(C)C)on3)n2)cc1 0%
Cc1cc(NC(C)C)n2c(nc3ccccc32)c1C#N -2%
CCCn1nc(Oc2nc(NC(C)C)nc(N(C)C)n2)ccc1=O -7.4%
NS(=O)(=O)c1ccc(N2C(=O)C3C4CC(C(Br)C4Br)C3C2=O)cc1 (centres undefined) -4.1%
COc1ccc(C(=O)NC2CCN(C(=S)Nc3ccccc3)CC2)cc1 -7.5%
CCOc1ccc(C(=O)Nc2nccs2)cc1[N+](=O)[O-] -1.5%
O=C(c1cn2ccccc2n1)N1CCc2c([nH]c3ccccc23)C1c1ccccn1 (centres undefined) 1%
Cc1cc(C)nc(/N=C2\NC(=O)CC(C(=O)O)N2c2ccc(Cl)cc2Cl)n1 (centres undefined) -5.6%
Cc1ccc(OCCCC(=O)NC(C)c2ccccc2)c(C)c1 (centres undefined) -1%
CCC(C)(C)c1ccc(OCC(=O)N(C)C)c(C(C)(C)CC)c1 -6.6%
CCOc1ccc(NC(=O)c2cc(C)nc3ccccc23)cc1 -2.9%
COc1ccc(C2=NN(c3ccccc3)C(c3cccs3)C2)cc1 (centres undefined) 5.5%
C/C(=N/NC(=O)CSc1ccccn1)c1ccc([N+](=O)[O-])cc1 -6.6%
COc1ccc(N2CCN(C(=O)CSc3nc4cc(OC)c(OC)cc4cc3C#N)CC2)cc1 -6.5%
CC(=O)Nc1ccc(NC(=O)CSc2nnc(COc3ccccc3C)n2CC2CCCO2)cc1 (centres undefined) -2.3%
CCCN(CC(=O)Nc1ccc(OC)c(OC)c1)CC(=O)Nc1ccc(F)c(F)c1F 8.5%
COc1ccc(C(=O)NCc2cn3ccccc3n2)cc1 -1.1%
COc1ccc(/C=N/NC(=O)c2ccncc2)cc1CN1CCCc2ccccc21 -8.3%
O=C(CN1CCN(S(=O)(=O)/C=C/c2ccccc2)CC1)Nc1ccc(N2CCOCC2)cc1 -7.8%
COc1ccc(NC(=O)C2CCCN(S(=O)(=O)c3cccc4cccnc34)C2)cc1 (centres undefined) -0.5%
Cc1nc2ccc(NC(=O)C(F)(F)F)cc2o1 -2.2%
COCCn1c(Cc2cccn2C)nnc1SCC(=O)Nc1nccs1 -5.3%
Cn1c(-c2ccccc2)c[n+]2c1CCCCC2 -4.6%
Cc1cccc(-n2ncc3c(N4CCc5ccccc54)ncnc32)c1 17.1%
CCN(c1ccccc1)S(=O)(=O)c1ccc2[nH]c(=O)[nH]c2c1 -6%
COC(=O)c1ccc(-c2noc(CN(Cc3ccccn3)CC3CCCO3)n2)cc1 (centres undefined) 4.4%
COC(=O)c1cccnc1NC(=S)NC(C)C 9.9%
Nc1c(NCCc2ccccc2)c2ccccc2oc1=O -4%
CC(=O)Nc1ccc(OCCC[n+]2cccc(C(=O)[O-])c2)cc1 -2.9%
O=C(Nc1ccccc1)c1ccc2c(c1)OCO2 34.2%
CCOC(=O)N1CCN(CC(=O)Nc2ccc(F)cc2)CC1 -7.1%
CCn1c(=S)[nH]c2sc3c(c2c1=O)CCCCC3 -1.8%
O=C(O)CCCCc1nc2ccccc2s1 6.8%
Cc1ccnc(NC(=O)c2ccoc2C)c1 18.1%
Cc1ccc(CCCOC(=O)C[N+]2(C)CCCCC2)cc1 -3.7%
COc1ccc(Cl)cc1NC(=O)Cn1nc(-c2ccc(C)cc2)n(C)c1=S -5.1%
CCCCn1c(=O)c(C(C)=O)c(O)c2ccccc21 -1.3%
CCOC(=O)CSc1nnc(-c2ccncc2)o1 0.6%
O=C(COc1cc(Cl)c(Cl)cc1Cl)NCCc1ccccn1 4.2%
Cc1ccc(S(=O)(=O)/N=C(/Nc2ccccn2)c2ccc(Cl)cc2)cc1 -1.5%
Cc1cc(C(=O)CCl)c(C)n1CC1COc2ccccc2O1 (centres undefined) -0.3%
Cc1[nH]n(-c2ccccc2)c(=O)c1/C=N/NC(=O)c1ccoc1C 20.6%
CCOC(=O)c1sc(NC(=O)CSc2n[nH]c(CC)n2)nc1C -4.3%
CCC(=O)Oc1cccc(C(=O)Nc2ccc(-c3nnc(-c4ccco4)o3)cc2)c1 -4.9%
CCOc1ccc(S(=O)(=O)Nc2nccs2)cc1 -7.4%
O=C(C1=C[C@H](C2CC2)C[C@H](OCc2ccc(CO)cc2)O1)N1CCN(Cc2ccccc2)CC1 -13.1%
Cc1ccc(NC(=O)CNCc2ccccn2)cc1S(=O)(=O)N(C)C -1.9%
CC(=O)Nc1ccn(Cc2c(F)cccc2Cl)n1 -2.9%
Cc1ccc(-c2cc(N)on2)cc1 17.5%

— PubChem BioAssay AID1006 (Sanford-Burnham Center for Chemical Genomics, 2008)
